# Measurements reported in PubChem BioAssay (NCATS).
# Several values for one entry are separate records, joined by “and”; a condition that tells them apart may be missing. Equal values may be shown once. Results filed as inconclusive are left out. Where a call stands in place of a potency, no number is given. Activity calls are given as the source filed them. Unless noted, calls come from the whole dose curve; as a rule, active = well fitted curve in the direction sought with a large enough effect; inconclusive = small, poorly fitted or top-dose-only effect, or another doubt; inactive = no such curve, though single readings can be large; an effect the other way counts as inactive or inconclusive.
# Assays:
# [1] = A High-Content qHTS Against Drug Library for the Identification of Small Molecules that Inhibit DYT1 Early Onset Primary Dystonia-Associated Cell Pathology (AID 1645839; calls by dose curve); conditions: HEK293 Flp-In EGFP-delE TorsinA, punctate imaging, 48 h; series mostly up to 46.1 µM
# Procedure, shortened: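 Induced EGFP-delE TorsinA cells are imaged after 48 h of compound treatment. Punctate fusion-protein distribution gives the %pathology value, while nuclei counts flag toxicity. Wild-type EGFP-hTOR1A cells define the normal pattern.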
# [2] = biological target: Cytochrome P450 2D6 (Homo sapiens) (UniProt P10635); assay: Cytochrome P450 family 2 subfamily D member 6 (CYP2D6) small molecule antagonists: luciferase biochemical (cell-free) qHTS assay (AID 1645840; active = well fitted curve in the direction sought with a large enough effect in the repeat runs; an effect the other way counts as inactive or inconclusive; note: nearly all actives have a fitted effect of over 55% in size; note: potency is the fitted concentration of half-maximal effect); conditions: P450-Glo CYP2D6 enzyme, luciferin luminescence, 1 h; series mostly up to 57.4 µM
# Procedure, shortened: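 P450-Glo CYP2D6 system: proluciferin substrate converted by enzyme to luciferin, read by luminescence proportional to activity. Enzyme-substrate mix with compound 10 min at room temperature, then NADPH regeneration 1 h before detection reagent.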
# [3] = biological target: Cytochrome P450 2C9 (Homo sapiens) (UniProt P11712); assay: Cytochrome P450 family 2 subfamily C member 9 (CYP2C9) small molecule antagonists: luciferase biochemical (cell-free) qHTS assay (AID 1645842; active = well fitted curve in the direction sought with a large enough effect in the repeat runs; an effect the other way counts as inactive or inconclusive; note: nearly all actives have a fitted effect of over 55% in size; note: potency is the fitted concentration of half-maximal effect); conditions: P450-Glo CYP2C9 enzyme assay, luciferin luminescence; series mostly up to 57.4 µM
# Procedure, shortened: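 P450-Glo CYP2C9 system: proluciferin substrate with enzyme in mix containing 0.4% BSA, 10 min at room temperature, then NADPH regeneration solution added and incubated 1 h at 37C. Detection reagent stopped reaction; luminescence read after 20 min as RLU.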
# [4] = Primary qHTS for inhibitors of nuclear receptor binding SET domain protein 2 (NSD2) in an isogenic RCH-ACV NSD2 p.E1099K mutant (9B) (AID 1645876); conditions: RCH-ACV NSD2 E1099K (9B) viability, CellTiter-Glo, 72 h; series mostly up to 44.9 µM; note: nearly all actives have a fitted effect of over 70% in size; note: potency is the fitted concentration of half-maximal effect
# [5] = Primary qHTS for inhibitors of nuclear receptor binding SET domain protein 2 (NSD2) in an RCH-ACV wild type WT cells (2C) (AID 1645877); conditions: RCH-ACV (leukaemia line) NSD2 WT (2C) viability, CellTiter-Glo, 72 h; series mostly up to 44.9 µM; note: nearly all actives have a fitted effect of over 70% in size; note: potency is the fitted concentration of half-maximal effect
# Chain of Cytochrome P450 2C9 (Homo sapiens) (P11712 whole entry, looked up): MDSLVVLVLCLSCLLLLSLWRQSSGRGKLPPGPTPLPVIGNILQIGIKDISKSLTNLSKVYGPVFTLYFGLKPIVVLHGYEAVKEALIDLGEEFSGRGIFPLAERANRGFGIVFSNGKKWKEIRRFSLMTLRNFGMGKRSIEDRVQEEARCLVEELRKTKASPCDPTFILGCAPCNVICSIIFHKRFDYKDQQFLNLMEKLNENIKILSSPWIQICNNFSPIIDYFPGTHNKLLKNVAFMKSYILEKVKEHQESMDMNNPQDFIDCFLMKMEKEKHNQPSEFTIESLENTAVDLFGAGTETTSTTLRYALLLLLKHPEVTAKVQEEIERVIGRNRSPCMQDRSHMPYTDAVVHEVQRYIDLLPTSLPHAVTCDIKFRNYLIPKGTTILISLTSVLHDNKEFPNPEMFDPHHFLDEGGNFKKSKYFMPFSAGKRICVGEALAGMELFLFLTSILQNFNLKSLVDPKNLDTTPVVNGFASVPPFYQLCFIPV
# Chain of Cytochrome P450 2D6 (Homo sapiens) (P10635 whole entry, looked up): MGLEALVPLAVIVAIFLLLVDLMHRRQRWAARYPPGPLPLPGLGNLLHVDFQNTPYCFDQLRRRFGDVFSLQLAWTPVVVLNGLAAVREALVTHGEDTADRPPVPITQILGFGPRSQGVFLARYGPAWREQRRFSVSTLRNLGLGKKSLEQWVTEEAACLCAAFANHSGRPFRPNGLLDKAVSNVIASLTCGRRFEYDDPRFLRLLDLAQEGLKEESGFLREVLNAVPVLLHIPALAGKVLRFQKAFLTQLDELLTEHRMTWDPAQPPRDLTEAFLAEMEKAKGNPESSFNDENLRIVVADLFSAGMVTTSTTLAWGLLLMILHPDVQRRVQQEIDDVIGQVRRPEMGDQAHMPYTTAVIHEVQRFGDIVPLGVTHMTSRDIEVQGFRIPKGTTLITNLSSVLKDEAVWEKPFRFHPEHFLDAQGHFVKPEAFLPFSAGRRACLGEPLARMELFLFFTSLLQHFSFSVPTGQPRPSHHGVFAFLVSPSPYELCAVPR
SMILES,Potency [1],Potency [2],Potency [3],Potency [4],Potency [5]
O=C(Cn1ccnc1[N+](=O)[O-])NCCO,inactive,inactive,inactive,inactive,inactive
Cc1cc(C)c(NC(=O)CN(CC(=O)O)CC(=O)O)c(C)c1Br,inactive,inactive,inactive,inactive,inactive
COC(=O)N/N=C/c1c[n+]([O-])c2ccccc2[n+]1[O-],inactive,inactive,inactive,23.7 µM (active),7.5 µM (active)
CC[N+](C)(CC)CCOC(=O)C1c2ccccc2Oc2ccccc21,inactive,4.36 µM (active),inactive,inactive,inactive
COc1ccc(Cc2cnc(N)nc2N)cc1OC,inactive,inactive,inactive,inactive,inactive
O=C(O)c1ccccc1OP(=O)(O)O,inactive,inactive,inactive,inactive,inactive
Cc1ccsc1C(=CCCN1CCC[C@@H](C(=O)O)C1)c1sccc1C,inactive,inactive,inactive,inactive,inactive
CCN(CC)CCc1nc(-c2ccccc2)no1,inactive,inactive,inactive,inactive,inactive
CN/C(=C\[N+](=O)[O-])NCCSCc1csc(CN(C)C)n1,inactive,inactive,inactive,inactive,inactive
O=C(O)[C@@H]1[C@H]2C[C@H]3c4[nH]c5ccccc5c4CCN3C[C@@H]2CC[C@@H]1O,inactive,0.977 µM (active),inactive,inactive,inactive
CC(=O)Nc1ccc(C(=O)O)cc1,inactive,inactive,inactive,inactive,inactive
NS(=O)(=O)c1ccc(C(=O)O)cc1,inactive,inactive,inactive,inactive,inactive
O=C1CC[C@@H](C(=O)O)N1,inactive,inactive,inactive,inactive,inactive
CN1CC(=O)NC1=N,inactive,inactive,inactive,inactive,inactive
NC(=O)N[C@@H](CCC(=O)O)C(=O)O,inactive,inactive,inactive,inactive,inactive
C=CCNC(N)=S,inactive,inactive,inactive,inactive,inactive
O=C(O)COC(=O)Cc1ccccc1Nc1c(Cl)cccc1Cl,inactive,inactive,17.4 µM (active),inactive,inactive
Cc1c(I)c(=O)n(-c2ccccc2)n1C,inactive,inactive,inactive,inactive,inactive

SMILES,Potency [1],Potency [2],Potency [3],Potency [4],Potency [5]
CN1C(=O)CC(c2ccccc2)C1=O (centres undefined),inactive,inactive,inactive,inactive,inactive
O=C(O)C(S)C(S)C(=O)O (centres undefined),inactive,inactive,inactive,inactive,inactive
Cc1cc(-n2nc3ccc(Cl)cc3n2)c(O)c(C(C)(C)C)c1,inactive,inactive,inactive,inactive,inactive
CCOC(=O)c1cccnc1,inactive,inactive,inactive,inactive,inactive
CCCCCC(C)N (centres undefined),inactive,inactive,inactive,inactive,inactive
NS(=O)(=O)c1cc(-c2nn[nH]n2)c(NCc2cccs2)cc1Cl,inactive,inactive,10.7 µM (active) and 19.5 µM (active),inactive,inactive
NCC1CCC(C(=O)Oc2ccc(CCC(=O)O)cc2)CC1 (centres undefined),inactive,inactive,inactive,inactive,inactive
O=C(/C=C/c1ccccc1)OCc1ccccc1,inactive,inactive,12.3 µM (active),inactive,inactive
OCC(O)CS (centres undefined),inactive,inactive,inactive,inactive,inactive
CC(=O)Oc1cccc(O)c1,inactive,inactive,inactive,inactive,inactive
CCCCCCCCCCCCCCCCCCO,inactive,inactive,inactive,inactive,inactive
CCN(CC)CCOC(=O)C(c1ccccc1)c1ccccc1,inactive,1.95 µM (active),–,inactive,inactive
CCCCOC(=O)c1ccc(N)cc1,–,–,–,–,inactive
CC(C)=CCC/C(C)=C/CO,inactive,–,–,inactive,inactive
CO[C@@]1(NC(=O)C(C(=O)O)c2ccc(O)cc2)C(=O)N2C(C(=O)O)=C(CSc3nnnn3C)CO[C@@H]21 (some centres undefined),inactive,–,inactive,inactive,inactive
Cc1c(NC(C)C)c(=O)n(-c2ccccc2)n1C,inactive,–,inactive,inactive,inactive
Cc1ccccc1N=Nc1ccc(N=Nc2c(O)ccc3ccccc23)c(C)c1,inactive,–,inactive,inactive,inactive
O=C(O)/C=C/c1ccc(Cn2ccnc2)cc1,inactive,inactive,–,inactive,inactive
